Sampled rows, rich in hits. Any-hit rate of the full collection: about 3.7%.
tim10-1 inh = inhibits growth of tim10-1 mutant yeast; S. cerevisiae tim10-1 ts strain growth, BacTiter-Glo, 24 h; inhibition, % at 20 µM; 330,000 tested, 2.2% active; AID 463190;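 active means inhibition of at least 40%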;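 further: mutant grown at 25 °C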
PfHsp90 set2 = inhibits growth of yeast expressing Plasmodium falciparum Hsp90. S. cerevisiae expressing PfHsp90, BacTiter-Glo ATP, 48 h; yeast lacking PDR1 and PDR3 efflux regulators. inhibition, % at 9.4 µM. 310,000 tested, 0.32% active. AID 504621;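 active means every replicate shows inhibition above about 80%, whatever the replicate mean, limit read from the data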
NALP3 yeast inh = inhibitors of NALP3 inflammasome in yeast | Yeast reconstituted NLRP3/ASC/caspase-1, beta-gal luminescence, 24 h | inhibition, % at 10 µM | 330,000 tested, 0.39% active | AID 2825;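 active means inhibition of 50% or more; inactive means inhibition below 50%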
TIM10 inh = inhibits growth of TIM10 yeast strain | 330,000 tested, 1.4% active | S. cerevisiae TIM10 strain growth, BacTiter-Glo luminescence, 24 h | inhibition, % at 10 µM | AID 463195;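 active means inhibition of 40% or more at the single tested concentration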;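 further: wild-type TIM10 isogenic control strain grown at permissive 25 °C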
tim23-1 inh = tim23-1 yeast growth inhibition; S. cerevisiae tim23-1 growth, BacTiter-Glo luminescence, 24 h; inhibition, % at 20 µM; 330,000 tested, 1.3% active;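 active means growth inhibition of the mutant yeast at or above 50%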;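 further: temperature-sensitive mutant grown at 25 °C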
TIM10 conf = TIM10 yeast growth inhibition, confirmed. shares compounds with TIM10 inh. S. cerevisiae tim10 strain growth, BacTiter-Glo luminescence, 24 h. inhibition, % at 10 µM. 4,600 tested, 63% active. AID 463215;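 active means inhibition of yeast growth at or above a set limit in either of two replicates at 10 µM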; further: this counterscreen used the strain with wild-type TIM10
Large screens that a line does not name were inactive (follow-up assays come after a bar, where shown).

Oc1cc(O)cc(/C=C/c2ccc(O)c(O)c2)c1	none
COc1ccc(C(=O)O/N=C/c2ccc(S(=O)(=O)c3ccc(Cl)cc3)nc2)cc1	none
O=C(NN=Cc1ccccc1)C(Oc1ccccc1)c1ccccc1 (stereo not drawn)	none (no result: tim10-1 inh, NALP3 yeast inh, TIM10 inh, tim23-1 inh)
OCC1OCOC2C(CO)OCOC12 (stereo not drawn)	none (no result: tim10-1 inh, NALP3 yeast inh, TIM10 inh, tim23-1 inh)
O=C(NC12CC3CC(CC(C3)C1)C2)N1CCN(S(=O)(=O)c2ccc(Cl)cc2)CC1	TIM10 inh 43 (no result: PfHsp90 set2) | TIM10 conf inactive
CC(C)(C)c1ccc(-c2cc(N)n[nH]2)cc1	none
COc1ccc(-c2csc(NC(=O)CSCc3c(C)noc3C)n2)c(OC)c1	TIM10 inh 83 | TIM10 conf inactive
CCOc1cc(/C=N/NC(=O)COc2ccccc2C)ccc1OC(=O)c1cccs1	TIM10 inh 41 | TIM10 conf inactive
COc1ccc(OCC(O)Cn2cnc(-c3ccc(Br)cc3)c2)cc1 (stereo not drawn)	TIM10 inh 52 | TIM10 conf inactive
Fc1ccc2nc(Nc3ccccc3)sc2c1	TIM10 inh 43 | TIM10 conf inactive
CSc1ccccc1NC(=S)NC1CCCC1	none
Cc1ccc(CNCCCn2cnc3c(OCc4ccccc4)ncnc32)o1	none (no result: tim10-1 inh, NALP3 yeast inh, TIM10 inh, tim23-1 inh)
Cc1ccc(C)c2nc3sc(C(=O)N4CCCc5ccccc54)c(N)c3cc12	TIM10 inh 46 | TIM10 conf inactive
COc1ccc2cc3cc(C(=O)N4CCN(C5CCCCC5)CC4)oc3nc2c1	TIM10 inh 64 | TIM10 conf 46
CCOC(=O)c1cnn(-c2nc(-c3ccc(F)cc3)cs2)c1C(F)(F)F	TIM10 inh 45 | TIM10 conf inactive
O=S(=O)(NCc1ccccc1)c1ccccc1NCc1ccc(Cl)cc1	none (no result: NALP3 yeast inh)
CCCN=C(C)c1c(-c2ccccc2)[nH]n(-c2nc3ccccc3s2)c1=O	TIM10 inh 45 (no result: PfHsp90 set2) | TIM10 conf 40
Brc1ccc(-c2nn3c(-c4ccccn4)nnc3s2)o1	none (no result: PfHsp90 set2)
COc1ccc2cc3cc(C(=O)NCCc4ccc(OC)c(OC)c4)oc3nc2c1	TIM10 inh 55 | TIM10 conf inactive
C=CC[C@H](CC(=O)N(CCO)Cc1ccccc1)C(=O)N[C@H](COC(=O)[C@@H](CC=C)CC(=O)OC(C)(C)C)Cc1c[nH]c2ccccc12	none
Cc1nn(CSc2c(F)c(F)c(F)c(F)c2F)c(C)c1[N+](=O)[O-]	none
CCOc1cccc(CN2CCN(Cc3ccc(C)o3)C(CCO)C2)c1O (stereo not drawn)	none
O=C(N/N=C/c1nn(-c2ccccc2)cc1-c1ccccc1)c1ccncc1	TIM10 inh 40 | TIM10 conf inactive
Cc1cccc(N2CCN(C(=O)c3ccc4ncsc4c3)CC2)c1C	none (no result: tim10-1 inh, NALP3 yeast inh, TIM10 inh, tim23-1 inh)
Cc1ccc(C)c(NC(=O)c2ccccc2C(=O)c2ccccc2)c1	TIM10 inh 41 (no result: PfHsp90 set2) | TIM10 conf inactive
CC(C)(C)C(=O)OCc1nc(-c2ccc(F)cc2)cs1	TIM10 inh 41 | TIM10 conf 39
CCn1nc(C)c(/C=N/NC(=S)Nc2ccc(Cl)cc2Cl)c1C	TIM10 inh 42 | TIM10 conf inactive
O=C(OCc1nnc(-c2ccccc2)o1)c1cc(=O)c2ccccc2o1	none
CC(C)CC(=O)N1CCN(C(=O)c2ccc(-c3ccccc3)cc2)CC1	none
CCn1c(O)c(/C=C2\C=Nc3ccccc32)sc1=O	TIM10 inh 44 | TIM10 conf inactive
CN1/C(=C\C(=O)c2ccccc2Cl)c2ccccc2CC1(C)C	none
S=C(Nc1ccccc1Oc1ccccc1)NC1CCCC1	TIM10 inh 41 | TIM10 conf inactive
COc1cc(C(=O)N/C(=C\c2cn(C)c3ccccc23)C(=O)NCCCN2CCOCC2)cc(OC)c1OC	none
O=C(Cc1ccc(NS(=O)(=O)c2ccc(F)cc2)cc1)NCc1cccnc1	none
O=C(c1ccc([N+](=O)[O-])s1)N1CCc2ccccc2C1	TIM10 inh 45 | TIM10 conf inactive
Cc1ccc(C(=O)Nc2sc3c(c2C(=O)O)CCCC3)o1	none
CC(C)(C)c1ccc(C(=O)N2CCC(=O)N(C(CO)Cc3ccccc3)CC2)cc1 (stereo not drawn)	none
Cc1nc(-c2cccc(NC(=O)COc3ccc(Cl)cc3)c2)cs1	none
Cc1cc(OC(=O)c2cc(F)c(F)cc2Cl)nc(C)n1	none
CC(=O)Cc1nsc(NC(=O)c2cccc(F)c2)n1	TIM10 inh 50 (no result: PfHsp90 set2) | TIM10 conf inactive
COc1ccccc1C(=O)NC(=O)COC(=O)c1cccc(NC(C)=O)c1	none

Screening data deposited in PubChem BioAssay by several laboratories.
